{"source": "PubChem BioAssay AID1159580", "about": "(chemical genetic matrix, 2015)", "assay": "chemical genetic growth profiling, strain panel (AID 1159580);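 further: tested at 20 µM; growth read once vehicle control cultures reached saturation at 30 °C; 1 = growth at the plate median or of vehicle wells; lower values mean less growth of the strain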", "details": "growth OD", "note": "Hit rate of the full screen: of about 5,500 compounds, about 2,000 (36%) were called active. About 18% were inconclusive and are not listed. Some of the results follow. Unmarked numbers belong to inactive results. No stated cut-off is given here; in the data, active means normalized growth mostly below about 0.91 (no sharp cut-off); inconclusive means no clear call, values can overlap the other calls; inactive means mostly above about 0.92.", "data": [{"smiles": "O=C1OC(c2ccc(O)cc2)(c2ccc(O)cc2)c2ccccc21", "values": [{"measurement": "normalized growth", "setting": "S. cerevisiae deletion strains, locus YJR043C, strain POL32, hits give low values", "value": 0.991}, {"measurement": "normalized growth", "setting": "S. cerevisiae deletion strains, locus YJR066W, strain TOR1, hits give low values", "value": 0.937}, {"measurement": "normalized growth", "setting": "S. cerevisiae deletion strains, locus YKL009W, strain mrt4, hits give low values", "value": 0.979}, {"measurement": "normalized growth", "setting": "S. cerevisiae deletion strains, locus YKL068W, hits give low values", "value": 0.991}, {"measurement": "normalized growth", "setting": "S. cerevisiae deletion strains, locus YKL085W, strain MDH1 (second series), hits give low values", "value": 0.975}, {"measurement": "normalized growth", "setting": "S. cerevisiae deletion strains, locus YKL085W, strain MDH1, hits give low values", "value": 0.975}, {"measurement": "normalized growth", "setting": "S. cerevisiae deletion strains, locus YKL160W, strain elf1, hits give low values", "value": 0.97}, {"measurement": "normalized growth", "setting": "S. cerevisiae deletion strains, locus YKL190W, strain CNB1, hits give low values", "value": 0.994}, {"measurement": "normalized growth", "setting": "S. cerevisiae deletion strains, locus YKR001C, strain vps1, hits give low values", "value": 0.993}, {"measurement": "normalized growth", "setting": "S. cerevisiae deletion strains, locus YKR091W, strain srl3, hits give low values", "value": 0.989}, {"measurement": "normalized growth", "setting": "S. cerevisiae deletion strains, locus YLL001W, strain dnm1, hits give low values", "value": 0.964}, {"measurement": "normalized growth", "setting": "S. cerevisiae deletion strains, locus YLL026W, hits give low values", "value": 0.973}, {"measurement": "normalized growth", "setting": "S. cerevisiae deletion strains, locus YLL041C, strain sdh2, hits give low values", "value": 0.979}, {"measurement": "normalized growth", "setting": "S. cerevisiae deletion strains, locus YLR027C, strain aat2, hits give low values", "value": 0.983}, {"measurement": "normalized growth", "setting": "S. cerevisiae deletion strains, locus YLR039C, strain RIC1, hits give low values", "value": 0.96}, {"measurement": "normalized growth", "setting": "S. cerevisiae deletion strains, locus YLR058C, strain SHM2, hits give low values", "value": 0.995}, {"measurement": "normalized growth", "setting": "S. cerevisiae deletion strains, locus YLR102C, strain apc9, hits give low values", "value": 0.978}, {"measurement": "normalized growth", "setting": "S. cerevisiae deletion strains, locus YLR113W, strain HOG1, hits give low values", "value": 0.974}, {"measurement": "normalized growth", "setting": "S. cerevisiae deletion strains, locus YLR221C, strain rsa3, hits give low values", "value": 1.01}, {"measurement": "normalized growth", "setting": "S. cerevisiae deletion strains, locus YLR258W, strain gsy2, hits give low values", "value": 0.973}, {"measurement": "normalized growth", "setting": "S. cerevisiae deletion strains, locus YLR262C, strain YPT6 (second series), hits give low values", "value": 0.995}, {"measurement": "normalized growth", "setting": "S. cerevisiae deletion strains, locus YLR262C, strain YPT6, hits give low values", "value": 0.946}, {"measurement": "normalized growth", "setting": "S. cerevisiae deletion strains, locus YLR268W, strain sec22, hits give low values", "value": 0.916}, {"measurement": "normalized growth", "setting": "S. cerevisiae deletion strains, locus YLR320W, strain mms22, hits give low values", "value": 1}, {"measurement": "normalized growth", "setting": "S. cerevisiae deletion strains, locus YLR330W, strain CHS5, hits give low values", "value": 0.982}, {"measurement": "normalized growth", "setting": "S. cerevisiae deletion strains, locus YLR342W, strain FKS1 (second series), hits give low values", "value": 0.998}, {"measurement": "normalized growth", "setting": "S. cerevisiae deletion strains, locus YLR342W, strain FKS1, hits give low values", "value": 0.994}, {"measurement": "normalized growth", "setting": "S. cerevisiae deletion strains, locus YLR357W, strain rsc2, hits give low values", "value": 0.949}, {"measurement": "normalized growth", "setting": "S. cerevisiae deletion strains, locus YLR370C, strain arc18, hits give low values", "value": 0.989}, {"measurement": "normalized growth", "setting": "S. cerevisiae deletion strains, locus YLR371W, strain rom2, hits give low values", "value": 0.948}, {"measurement": "normalized growth", "setting": "S. cerevisiae deletion strains, locus YLR384C, strain iki3, hits give low values", "value": 0.981}, {"measurement": "normalized growth", "setting": "S. cerevisiae deletion strains, locus YLR418C, strain cdc73, hits give low values", "value": "0.835 (active)"}, {"measurement": "normalized growth", "setting": "S. cerevisiae deletion strains, locus YML016C, strain PPZ1, hits give low values", "value": 1}, {"measurement": "normalized growth", "setting": "S. cerevisiae deletion strains, locus YML032C, strain rad52, hits give low values", "value": 0.956}, {"measurement": "normalized growth", "setting": "S. cerevisiae deletion strains, locus YML120C, strain ndi1, hits give low values", "value": 0.977}, {"measurement": "normalized growth", "setting": "S. cerevisiae deletion strains, locus YML124C, strain tub3, hits give low values", "value": 0.978}, {"measurement": "normalized growth", "setting": "S. cerevisiae deletion strains, locus YMR058W, strain fet3, hits give low values", "value": 0.966}, {"measurement": "normalized growth", "setting": "S. cerevisiae deletion strains, locus YMR078C, strain ctf18, hits give low values", "value": 0.968}, {"measurement": "normalized growth", "setting": "S. cerevisiae deletion strains, locus YMR125W, strain sto1, hits give low values", "value": 0.962}, {"measurement": "normalized growth", "setting": "S. cerevisiae deletion strains, locus YMR129W, hits give low values", "value": 0.987}, {"measurement": "normalized growth", "setting": "S. cerevisiae deletion strains, locus YMR205C, strain PFK2, hits give low values", "value": 0.971}, {"measurement": "normalized growth", "setting": "S. cerevisiae deletion strains, locus YMR223W, strain ubp8, hits give low values", "value": 0.997}, {"measurement": "normalized growth", "setting": "S. cerevisiae deletion strains, locus YMR231W, strain pep5, hits give low values", "value": 0.992}, {"measurement": "normalized growth", "setting": "S. cerevisiae deletion strains, locus YMR307W, strain GAS1, hits give low values", "value": 0.909}, {"measurement": "normalized growth", "setting": "S. cerevisiae deletion strains, locus YNL067W, strain RPL9B, hits give low values", "value": 0.987}, {"measurement": "normalized growth", "setting": "S. cerevisiae deletion strains, locus YNL071W, strain lat1, hits give low values", "value": 0.95}, {"measurement": "normalized growth", "setting": "S. cerevisiae deletion strains, locus YNL153C, strain GIM3, hits give low values", "value": 1}, {"measurement": "normalized growth", "setting": "S. cerevisiae deletion strains, locus YNL183C, strain NPR1, hits give low values", "value": 0.956}, {"measurement": "normalized growth", "setting": "S. cerevisiae deletion strains, locus YNL209W, strain ssb2, hits give low values", "value": 0.99}, {"measurement": "normalized growth", "setting": "S. cerevisiae deletion strains, locus YNL233W, strain BNI4, hits give low values", "value": 0.981}, {"measurement": "normalized growth", "setting": "S. cerevisiae deletion strains, locus YNL250W, strain rad50, hits give low values", "value": 0.99}, {"measurement": "normalized growth", "setting": "S. cerevisiae deletion strains, locus YNL271C, strain bni1, hits give low values", "value": 0.988}, {"measurement": "normalized growth", "setting": "S. cerevisiae deletion strains, locus YNL298W, strain CLA4, hits give low values", "value": 0.99}, {"measurement": "normalized growth", "setting": "S. cerevisiae deletion strains, locus YNL307C, strain MCK1, hits give low values", "value": 0.937}, {"measurement": "normalized growth", "setting": "S. cerevisiae deletion strains, locus YNL322C, strain KRE1 (second series), hits give low values", "value": 0.991}, {"measurement": "normalized growth", "setting": "S. cerevisiae deletion strains, locus YNL322C, strain KRE1, hits give low values", "value": 0.994}, {"measurement": "normalized growth", "setting": "S. cerevisiae deletion strains, locus YNR049C, strain mso1, hits give low values", "value": 0.99}, {"measurement": "normalized growth", "setting": "S. cerevisiae deletion strains, locus YNR052C, strain pop2, hits give low values", "value": 0.969}, {"measurement": "normalized growth", "setting": "S. cerevisiae deletion strains, locus YOL006C, strain TOP1, hits give low values", "value": 0.952}, {"measurement": "normalized growth", "setting": "S. cerevisiae deletion strains, locus YOL012C, strain htz1", "value": 0.612}, {"measurement": "normalized growth", "setting": "S. cerevisiae deletion strains, locus YOL147C, strain pex11, hits give low values", "value": 0.981}, {"measurement": "normalized growth", "setting": "S. cerevisiae deletion strains, locus YOR001W, strain rrp6, hits give low values", "value": 0.973}, {"measurement": "normalized growth", "setting": "S. cerevisiae deletion strains, locus YOR061W, strain CKA2, hits give low values", "value": 1}, {"measurement": "normalized growth", "setting": "S. cerevisiae deletion strains, locus YOR069W, strain VPS5, hits give low values", "value": 0.988}, {"measurement": "normalized growth", "setting": "S. cerevisiae deletion strains, locus YOR070C, strain gyp1, hits give low values", "value": 0.991}, {"measurement": "normalized growth", "setting": "S. cerevisiae deletion strains, locus YOR080W, strain dia2, hits give low values", "value": 0.981}, {"measurement": "normalized growth", "setting": "S. cerevisiae deletion strains, locus YOR083W, strain WHI5, hits give low values", "value": 0.983}, {"measurement": "normalized growth", "setting": "S. cerevisiae deletion strains, locus YOR106W, strain vam3, hits give low values", "value": 0.944}, {"measurement": "normalized growth", "setting": "S. cerevisiae deletion strains, locus YOR136W, strain idh2, hits give low values", "value": 0.983}, {"measurement": "normalized growth", "setting": "S. cerevisiae deletion strains, locus YOR144C, strain elg1, hits give low values", "value": 0.987}, {"measurement": "normalized growth", "setting": "S. cerevisiae deletion strains, locus YOR184W, strain ser1, hits give low values", "value": 0.939}, {"measurement": "normalized growth", "setting": "S. cerevisiae deletion strains, locus YOR231W, strain MKK1, hits give low values", "value": 0.974}, {"measurement": "normalized growth", "setting": "S. cerevisiae deletion strains, locus YOR265W, strain rbl2, hits give low values", "value": 0.995}, {"measurement": "normalized growth", "setting": "S. cerevisiae deletion strains, locus YOR270C, strain vph1, hits give low values", "value": 0.89}, {"measurement": "normalized growth", "setting": "S. cerevisiae deletion strains, locus YOR290C, strain snf2, hits give low values", "value": 0.965}, {"measurement": "normalized growth", "setting": "S. cerevisiae deletion strains, locus YOR316C, strain cot1, hits give low values", "value": 0.968}, {"measurement": "normalized growth", "setting": "S. cerevisiae deletion strains, locus YPL051W, strain arl3, hits give low values", "value": 1}, {"measurement": "normalized growth", "setting": "S. cerevisiae deletion strains, locus YPL078C, strain atp4, hits give low values", "value": 0.952}, {"measurement": "normalized growth", "setting": "S. cerevisiae deletion strains, locus YPL106C, strain sse1, hits give low values", "value": 1.01}, {"measurement": "normalized growth", "setting": "S. cerevisiae deletion strains, locus YPL240C, strain hsp82, hits give low values", "value": 0.982}, {"measurement": "normalized growth", "setting": "S. cerevisiae deletion strains, locus YPL241C, strain CIN2, hits give low values", "value": 0.989}, {"measurement": "normalized growth", "setting": "S. cerevisiae deletion strains, locus YPL256C, strain CLN2, hits give low values", "value": 0.965}, {"measurement": "normalized growth", "setting": "S. cerevisiae deletion strains, locus YPR119W, strain clb2, hits give low values", "value": 0.98}, {"measurement": "normalized growth", "setting": "S. cerevisiae deletion strains, locus YPR141C, strain kar3, hits give low values", "value": 0.998}, {"measurement": "normalized growth", "setting": "S. cerevisiae deletion strains, locus YPR163C, strain tif3, hits give low values", "value": 0.965}, {"measurement": "normalized growth", "setting": "S. cerevisiae deletion strains, locus YPR167C, strain met16, hits give low values", "value": 0.972}, {"measurement": "normalized growth", "setting": "S. cerevisiae deletion strains, strain wtn01, hits give low values", "value": 0.954}, {"measurement": "normalized growth", "setting": "S. cerevisiae strains, strain wild type, hits give low values", "value": 0.998}]}]}
